# The OligoGym collection
# What was measured:
# Test in all cases: pooled miR-30 sensor sort-seq; sequence = guide strand
# Conditions in all cases: shRNA
# LHX3 = target: LHX3
# LHFPL4 = target: LHFPL4
# LHX9 = target: LHX9
# LHFPL5 = target: LHFPL5
# LIPA = target: LIPA
# LONP1 = target: LONP1
# LRDD = target: LRDD
# LRRC15 = target: LRRC15
# LTA4H = target: LTA4H
# MAGEA8 = target: MAGEA8
# MAGOHB = target: MAGOHB
# MAGED2 = target: MAGED2
# MAGEA2B = target: MAGEA2B
# MAMSTR = target: MAMSTR
# MAGOH = target: MAGOH
# MALL = target: MALL
# MAN1C1 = target: MAN1C1
# Note: reference of the scale not given here.
sequence,measurement,setting,value
TTGTCCGACTTGGAGCCGCCGC,sensor-assay potency score (higher = more potent),LHX3,-1.19
TTGGCAACAGACATCTGTGGGT,sensor-assay potency score (higher = more potent),LHX3,0.209
AAGAGCTGCATCCAGGCGCAGA,sensor-assay potency score (higher = more potent),LHFPL4,-1.19
TAGGTCAGAACTGGGTCCGTTC,sensor-assay potency score (higher = more potent),LHX3,-0.902
TTGCAGTAAACGCTCTCCCCTC,sensor-assay potency score (higher = more potent),LHX3,-0.865
TGTCACTACAGTGATAGTGGGA,sensor-assay potency score (higher = more potent),LHX9,0.281
TAGTTTGTGAGGGGCTTCCGGA,sensor-assay potency score (higher = more potent),LHX9,-1.17
TAGTTGGTATGGTAGATCTTGG,sensor-assay potency score (higher = more potent),LHFPL5,-1.03
TTTGACTTACACACAGGCCAGC,sensor-assay potency score (higher = more potent),LHX3,-0.684
ATGAGGTAGAACTCGTCGCCCG,sensor-assay potency score (higher = more potent),LHX3,-1.34
TTTCATGTCTAGAAATAGCAGC,sensor-assay potency score (higher = more potent),LHX3,0.283
TGCGTTTTGGAACCAAACCTGC,sensor-assay potency score (higher = more potent),LHX9,-1.08
TGGATGAAGACCACCACGTTGA,sensor-assay potency score (higher = more potent),LHFPL4,-0.905
TTGAAAAAGTCGTCCTTGCAGT,sensor-assay potency score (higher = more potent),LHX3,-0.456
TTGTAGACCGTAGCCGTGTTGC,sensor-assay potency score (higher = more potent),LHFPL4,-0.989
TTACATTCACAGCACTTCAGGC,sensor-assay potency score (higher = more potent),LHX9,-0.155
TAGACTGTGGCCGTGTTGCAGA,sensor-assay potency score (higher = more potent),LHFPL5,-0.721
TAGTGTTATAATAAAAGGCTTC,sensor-assay potency score (higher = more potent),LHFPL5,-0.225
TTTCATGGTCCGGAGCTGGTGA,sensor-assay potency score (higher = more potent),LHX9,-0.253
TTGCAGATGAAGAACAGGCTGA,sensor-assay potency score (higher = more potent),LHFPL5,0.379
TTGAACATAAGTAACACATTTC,sensor-assay potency score (higher = more potent),LHFPL5,-0.364
ATCTTGTAGACCGTAGCCGTGT,sensor-assay potency score (higher = more potent),LHFPL4,-0.823
TTGAGACACTTGCTGTGCCAGT,sensor-assay potency score (higher = more potent),LHX3,-0.489
TATAACAAATTACTTGAACATA,sensor-assay potency score (higher = more potent),LHFPL5,-1.51
TTTGGCAACAGACATCTGTGGG,sensor-assay potency score (higher = more potent),LHX3,-0.246
TTTCTGGGCAAGCTGCTTGAGG,sensor-assay potency score (higher = more potent),LHX9,-0.927
TTGACGCTGTCGCCGATCCAGT,sensor-assay potency score (higher = more potent),LHFPL5,-1.35
TACAGTAGGAGGTCTTGTCTCA,sensor-assay potency score (higher = more potent),LHFPL5,-0.0507
TTGAAGTCTTGGAAAGAGCTGA,sensor-assay potency score (higher = more potent),LHX3,0.479
TAAAGTGGTCGCAGTGCCGGGT,sensor-assay potency score (higher = more potent),LHX9,-0.418
AACATAAGTAACACATTTCTGA,sensor-assay potency score (higher = more potent),LHFPL5,-0.109
TTCCTTCTGAATTTGGCTCGTG,sensor-assay potency score (higher = more potent),LHX9,0.209
TACAGTGATAGTGGGATTGGTC,sensor-assay potency score (higher = more potent),LHX9,-0.245
TTCTGAATTTGGCTCGTGCGTT,sensor-assay potency score (higher = more potent),LHX9,-1.08
TGCACTTGAGACACTTGCTGTG,sensor-assay potency score (higher = more potent),LHX3,-0.126
TAACACATTTCTGAAGCTGGTA,sensor-assay potency score (higher = more potent),LHFPL5,0.181
TTAAAGTGGTCGCAGTGCCGGG,sensor-assay potency score (higher = more potent),LHX9,-1.18
TTGTCTCAGGAGACTGTCCAGT,sensor-assay potency score (higher = more potent),LHFPL5,-0.336
TTCTGGTTGAGTCAGTGTGGGC,sensor-assay potency score (higher = more potent),LHFPL5,-1.68
TTGAGGTCCTTGGCATCCGGGT,sensor-assay potency score (higher = more potent),LHX9,-1.42
TTCAGTATGACATGAGTGCAAA,sensor-assay potency score (higher = more potent),LIPA,-1.31
TATATCCATCTTCTGTCTCAAC,sensor-assay potency score (higher = more potent),LIPA,-1.24
TTGCGGACACCGCTCTCGCGGC,sensor-assay potency score (higher = more potent),LONP1,-1.33
AATCCTCTGAAGCATCTCCTGC,sensor-assay potency score (higher = more potent),LRDD,-1.15
TACAGGTCCAAGCTCAGCCGGT,sensor-assay potency score (higher = more potent),LRDD,-1.52
AACAGCAACGTTGACATTGATG,sensor-assay potency score (higher = more potent),LRRC15,-1.31
TTGATTGAGAACATCAACCTTA,sensor-assay potency score (higher = more potent),LTA4H,0.904
TTGATGAGAAGAGAGATCCTTC,sensor-assay potency score (higher = more potent),LTA4H,0.703
TGTGGGAATCTGCACATCCATA,sensor-assay potency score (higher = more potent),MAGEA8,-1.63
TACAATTTCAAGCTCCTGTCGG,sensor-assay potency score (higher = more potent),MAGOHB,0.0556
TTGGGTGAGTCCTTAGTCGTTC,sensor-assay potency score (higher = more potent),MAGED2,-0.156
TTCTTTTGTAATTTCACTGTCA,sensor-assay potency score (higher = more potent),MAGOHB,0.267
TTTCTCATCAAGTGCTTCCCGG,sensor-assay potency score (higher = more potent),MAGEA8,-0.5
TTTTGAGACCTTCACATCCTCT,sensor-assay potency score (higher = more potent),MAGED2,-1.1
TTCTTTGATGATGTCCTTCAGC,sensor-assay potency score (higher = more potent),MAGED2,-0.636
TTTCTTGGCTTTGACCTTGGGC,sensor-assay potency score (higher = more potent),MAGED2,0.00108
TTCTTTATGTCTTTATCTCATG,sensor-assay potency score (higher = more potent),MAGEA8,-1.14
TTACATCAATAAGAGAACCTAT,sensor-assay potency score (higher = more potent),MAGOHB,-0.7
TAGCGCACAGGATCACTGCCGG,sensor-assay potency score (higher = more potent),MAGEA8,-0.803
TTCTCATCAAGTGCTTCCCGGA,sensor-assay potency score (higher = more potent),MAGEA8,-0.615
ATATCTAAGCTTTCCGTCCGGC,sensor-assay potency score (higher = more potent),MAGOHB,-0.264
TTGATGGGAATCTTCGTCTGGT,sensor-assay potency score (higher = more potent),MAGED2,-0.0413
AACAGAGTCTGCATCATCGAGC,sensor-assay potency score (higher = more potent),MAGED2,-0.281
ATTTCTGAGGACACTCTCCAGC,sensor-assay potency score (higher = more potent),MAGEA2B,-1.24
TTCGAACTCCAGAAACTCGTGC,sensor-assay potency score (higher = more potent),MAGOHB,0.282
ATCAATGCCAAAGATCACCTGC,sensor-assay potency score (higher = more potent),MAGEA8,0.274
TTGCATGAGCAGCTTCCTGGGA,sensor-assay potency score (higher = more potent),MAGEA2B,-0.244
TCTGAGGACACTCTCCAGCATT,sensor-assay potency score (higher = more potent),MAGEA2B,-1.1
TTCCATTACACTCTTGTGCACA,sensor-assay potency score (higher = more potent),MAGOHB,-0.478
TTGTATTGACCTTTGTATCAGC,sensor-assay potency score (higher = more potent),MAGED2,-0.669
TCTTGCATGAGCAGCTTCCTGG,sensor-assay potency score (higher = more potent),MAGEA2B,-1.1
TTCCTCAGCCTTGTAGCGCTGA,sensor-assay potency score (higher = more potent),MAGEA8,0.23
TAATCCTCTGCTCTTGTAGTGT,sensor-assay potency score (higher = more potent),MAGEA8,-0.188
TTTGATGACACTCTCAAGCATT,sensor-assay potency score (higher = more potent),MAGEA8,-0.926
TCTTCTTTTGTAATTTCACTGT,sensor-assay potency score (higher = more potent),MAGOHB,-0.146
TTTCTGATCATCACATCATTTT,sensor-assay potency score (higher = more potent),MAGOHB,-1.65
AAAATGAACCAACTCAACCATC,sensor-assay potency score (higher = more potent),MAGEA2B,-1.2
TCTTCCTACTGATTGCTGCTTG,sensor-assay potency score (higher = more potent),MAGEA2B,-0.703
TTTATGTCTTTATCTCATGTAT,sensor-assay potency score (higher = more potent),MAGEA8,-0.397
TTTGATGATGTCCTTCAGCATG,sensor-assay potency score (higher = more potent),MAGED2,-1.48
TTGATGGTAGTCGAGAAGCTGG,sensor-assay potency score (higher = more potent),MAGEA2B,-0.963
TTTAGCTTCTGCTCCCGCCTGG,sensor-assay potency score (higher = more potent),MAGED2,-0.0182
TCGAGCTCTAATCTCGGCCCTA,sensor-assay potency score (higher = more potent),MAGED2,-0.609
TAGAGGAGGAGGATGCAGCCTT,sensor-assay potency score (higher = more potent),MAGEA8,-0.332
ACCAACTCAACCATCTTCCTAC,sensor-assay potency score (higher = more potent),MAGEA2B,-1.03
TCCAGGTCGGGAAACATTCTTG,sensor-assay potency score (higher = more potent),MAGEA2B,-1.23
TTCTTTTGTACCTTGCAGGCAA,sensor-assay potency score (higher = more potent),MAGED2,0.18
TTTTCTGATCATCACATCATTT,sensor-assay potency score (higher = more potent),MAGOHB,-1.33
TAGACTTGGTCCCCGACACTGG,sensor-assay potency score (higher = more potent),MAMSTR,-0.651
TCGGCTTGGGGGTCTGCCCTGG,sensor-assay potency score (higher = more potent),MAMSTR,-0.566
TTAACTTCCCGTCCGGTCGAAA,sensor-assay potency score (higher = more potent),MAGOH,-1.06
TAAATGTCCAAACAAAGTGTGG,sensor-assay potency score (higher = more potent),MALL,-1.11
TCTGAAGTTCCAACTTGTGTGG,sensor-assay potency score (higher = more potent),MAMSTR,-0.0798
TTGATTGACATCAATAAGGGAA,sensor-assay potency score (higher = more potent),MAGOH,0.101
TTTTCTGATCATGACATCATTC,sensor-assay potency score (higher = more potent),MAGOH,-1.16
TAATGTAGTAAATTCTTGGGTC,sensor-assay potency score (higher = more potent),MALL,0.801
TCTTTTGTAAAATCCAAACAAG,sensor-assay potency score (higher = more potent),MALL,-1.37
TTGACCGAGCCCTGACGCCGGG,sensor-assay potency score (higher = more potent),MAMSTR,-1.2
TAATAAAATACTCGTAAGCCTT,sensor-assay potency score (higher = more potent),MAGOH,-0.986
AGTTTCTCAGAAACAATCGTGG,sensor-assay potency score (higher = more potent),MALL,-1.29
TTCCTGCAGCTCCTCCTCCAGA,sensor-assay potency score (higher = more potent),MAMSTR,-1.58
TAAGACAACAGGAACATCAAGG,sensor-assay potency score (higher = more potent),MALL,-0.729
ATATCTTAACTTCCCGTCCGGT,sensor-assay potency score (higher = more potent),MAGOH,-0.615
TCCAGAGTCAGAGCCGCTGAGC,sensor-assay potency score (higher = more potent),MAMSTR,-2
TAACGCTTATAGCTCTGCCAAG,sensor-assay potency score (higher = more potent),MAN1C1,-1.49
TTAATGTAGTAAATTCTTGGGT,sensor-assay potency score (higher = more potent),MALL,-0.194
TTCTCAGAAACAATCGTGGCAT,sensor-assay potency score (higher = more potent),MALL,0.00713
AAACAAGTAAGACAACAGGAAC,sensor-assay potency score (higher = more potent),MALL,-1.63
TTAGGAAGCAACTGCGCCCTCC,sensor-assay potency score (higher = more potent),MAMSTR,-0.483
TGCTGCGCTGGGCTTGACCGAG,sensor-assay potency score (higher = more potent),MAMSTR,-1.43
TCCAATAAGACTGAAGACCAAA,sensor-assay potency score (higher = more potent),MAGOH,-1.96
TGCTGGAGTCAGATAAGTCAGC,sensor-assay potency score (higher = more potent),MAMSTR,-1.36
TTTCTCAGAAACAATCGTGGCA,sensor-assay potency score (higher = more potent),MALL,0.81
TGAAGTTCCAACTTGTGTGGGG,sensor-assay potency score (higher = more potent),MAMSTR,0.878
TAAGCCTTCTGGATCCTTGGAT,sensor-assay potency score (higher = more potent),MAGOH,0.401
TACAGGATGCCAGTGGTCCCGT,sensor-assay potency score (higher = more potent),MALL,-0.996
TTGGCATATCTTAACTTCCCGT,sensor-assay potency score (higher = more potent),MAGOH,-0.899
TTCTTGTAATTGCTGTTGTTGG,sensor-assay potency score (higher = more potent),MAGOH,-1.26
TCAAACTCCAGGAACTCGTGGC,sensor-assay potency score (higher = more potent),MAGOH,0.562
TTGTCTCCGATCCTGTGTCTGC,sensor-assay potency score (higher = more potent),MAMSTR,-0.79
